One sequence from PMC7862700, “An all-to-all approach to the identification of sequence-specific readers for epigenetic DNA modifications on cytosine” can be followed below.

What all share (assay): DAPPL (digital affinity profiling via proximity ligation, sequencing); 10 mM Tris-HCl pH 7.5, 50 mM NaCl, 1 mM DTT, 4% glycerol, room temperature, 30 min; GST-TFs on glutathione beads, 16-mer random dsDNA library, 0.1% formaldehyde crosslink after washing; high values mean tight binding
In one assay the target is T1, FLI1 (Homo sapiens, UniProt Q01543 1-452).
T1 sequence: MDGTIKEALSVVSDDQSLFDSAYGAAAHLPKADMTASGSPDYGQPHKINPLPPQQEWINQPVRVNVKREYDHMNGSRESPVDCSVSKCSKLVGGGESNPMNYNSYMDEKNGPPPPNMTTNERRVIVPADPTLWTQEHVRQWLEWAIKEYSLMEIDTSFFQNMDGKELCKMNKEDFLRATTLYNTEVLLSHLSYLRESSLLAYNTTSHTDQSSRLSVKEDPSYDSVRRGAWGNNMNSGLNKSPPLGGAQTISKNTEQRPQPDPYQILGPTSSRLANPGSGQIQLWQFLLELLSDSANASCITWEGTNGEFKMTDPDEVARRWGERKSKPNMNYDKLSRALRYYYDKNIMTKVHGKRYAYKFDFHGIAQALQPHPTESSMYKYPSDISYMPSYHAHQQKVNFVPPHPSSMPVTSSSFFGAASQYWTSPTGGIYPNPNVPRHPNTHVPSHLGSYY
As to conditions: protein: recombinant; tags: N-terminal GST; dsDNA, one strand shown. An outline of the steps: (§1)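 Sequencing on an Illumina NextSeq500 followed washing, crosslinking with 0.1% formaldehyde, proximity ligation (BsaI/T4 ligase, 1 h, 37 °C) and PCR amplification of pools that had been incubated for 30 min at room temperature with 200 nmole of a random double-stranded 16-mer DNA library in Tris/NaCl/DTT/glycerol buffer. Each pool held DNA-barcoded human transcription factors, expressed in yeast as GST fusions and captured on glutathione beads, plus a tag-only sample. Binding signal is a hexamer's read frequency for a factor divided by its frequency in the tag-only sample.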

A further assay deals with T2, ELK1 (Homo sapiens, UniProt P19419 1-428).
T2 sequence: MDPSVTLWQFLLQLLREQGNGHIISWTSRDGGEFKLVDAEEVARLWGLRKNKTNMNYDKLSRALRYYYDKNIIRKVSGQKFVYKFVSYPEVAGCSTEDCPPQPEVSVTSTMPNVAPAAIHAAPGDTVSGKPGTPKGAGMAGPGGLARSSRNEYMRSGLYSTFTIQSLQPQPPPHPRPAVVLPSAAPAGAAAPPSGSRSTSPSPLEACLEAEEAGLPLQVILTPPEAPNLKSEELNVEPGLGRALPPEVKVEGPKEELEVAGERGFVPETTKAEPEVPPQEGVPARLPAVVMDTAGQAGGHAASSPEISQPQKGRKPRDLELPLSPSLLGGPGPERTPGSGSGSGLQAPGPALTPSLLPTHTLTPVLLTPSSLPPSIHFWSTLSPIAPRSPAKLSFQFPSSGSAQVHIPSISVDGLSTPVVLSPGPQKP
To be noted: protein: recombinant; tags: N-terminal GST; dsDNA, one strand shown. The essentials:
as §1

The target of a further assay is T3, GABPA (Homo sapiens, UniProt Q06546 1-454).
T3 sequence: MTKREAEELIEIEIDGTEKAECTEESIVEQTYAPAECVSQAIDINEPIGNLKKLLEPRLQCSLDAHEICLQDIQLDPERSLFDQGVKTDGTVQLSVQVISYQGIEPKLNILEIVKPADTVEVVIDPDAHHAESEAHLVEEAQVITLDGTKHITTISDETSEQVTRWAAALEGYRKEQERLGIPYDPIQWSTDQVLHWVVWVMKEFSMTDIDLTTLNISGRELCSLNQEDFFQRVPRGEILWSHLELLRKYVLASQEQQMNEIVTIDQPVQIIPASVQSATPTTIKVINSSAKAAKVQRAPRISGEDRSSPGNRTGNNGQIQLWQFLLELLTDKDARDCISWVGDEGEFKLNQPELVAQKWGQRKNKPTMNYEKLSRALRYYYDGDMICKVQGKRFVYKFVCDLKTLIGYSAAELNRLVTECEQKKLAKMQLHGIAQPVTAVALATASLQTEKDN
As to conditions: protein: recombinant; tags: N-terminal GST; dsDNA, one strand shown. An outline of the steps:
as §1

The target in another assay is T4, ERG (Homo sapiens, UniProt P11308 1-479).
T4 sequence: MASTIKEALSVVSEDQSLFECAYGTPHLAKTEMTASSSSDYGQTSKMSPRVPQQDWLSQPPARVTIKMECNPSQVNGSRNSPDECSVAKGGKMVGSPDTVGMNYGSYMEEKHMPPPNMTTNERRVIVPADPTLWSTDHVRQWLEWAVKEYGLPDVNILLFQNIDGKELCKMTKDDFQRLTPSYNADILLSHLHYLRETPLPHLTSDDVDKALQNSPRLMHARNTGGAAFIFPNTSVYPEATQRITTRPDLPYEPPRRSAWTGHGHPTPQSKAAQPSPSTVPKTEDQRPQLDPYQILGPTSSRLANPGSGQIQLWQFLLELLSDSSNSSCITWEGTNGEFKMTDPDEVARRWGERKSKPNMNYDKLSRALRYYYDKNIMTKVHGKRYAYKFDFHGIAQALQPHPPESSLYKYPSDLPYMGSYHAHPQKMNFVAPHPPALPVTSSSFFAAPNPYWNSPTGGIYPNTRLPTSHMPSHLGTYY
As to conditions: protein: recombinant; tags: N-terminal GST; dsDNA, one strand shown. An outline of the steps: as §1

In another assay the target is ELF1 (Homo sapiens, UniProt P32519 1-619). As to conditions: protein: recombinant; tags: N-terminal GST; dsDNA, one strand shown. An outline of the steps:
as §1

The target in a further assay is T5, EHF (Homo sapiens, UniProt Q9NZC4 1-300).
T5 sequence: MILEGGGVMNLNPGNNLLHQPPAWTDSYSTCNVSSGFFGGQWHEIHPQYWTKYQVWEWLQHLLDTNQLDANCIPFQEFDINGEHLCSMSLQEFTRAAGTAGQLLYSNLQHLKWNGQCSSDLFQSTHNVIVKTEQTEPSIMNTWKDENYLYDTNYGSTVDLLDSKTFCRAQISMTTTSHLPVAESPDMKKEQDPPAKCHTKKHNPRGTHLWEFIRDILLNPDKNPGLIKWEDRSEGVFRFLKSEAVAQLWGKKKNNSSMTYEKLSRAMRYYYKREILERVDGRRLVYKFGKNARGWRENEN
To be noted: protein: recombinant; tags: N-terminal GST; dsDNA, one strand shown. An outline of the steps: as §1

The target of the next assay is SPI1 (Homo sapiens, UniProt P17947 1-270). To be noted: protein: recombinant; tags: N-terminal GST; dsDNA, one strand shown. An outline of the steps:
as §1

The target in a further assay is SPIB (Homo sapiens, UniProt Q01892 1-262). To be noted: protein: recombinant; tags: N-terminal GST; dsDNA, one strand shown. An outline of the steps:
as §1

The next assay concerns the target T6, ELK3 (Homo sapiens, UniProt P41970 1-407).
T6 sequence: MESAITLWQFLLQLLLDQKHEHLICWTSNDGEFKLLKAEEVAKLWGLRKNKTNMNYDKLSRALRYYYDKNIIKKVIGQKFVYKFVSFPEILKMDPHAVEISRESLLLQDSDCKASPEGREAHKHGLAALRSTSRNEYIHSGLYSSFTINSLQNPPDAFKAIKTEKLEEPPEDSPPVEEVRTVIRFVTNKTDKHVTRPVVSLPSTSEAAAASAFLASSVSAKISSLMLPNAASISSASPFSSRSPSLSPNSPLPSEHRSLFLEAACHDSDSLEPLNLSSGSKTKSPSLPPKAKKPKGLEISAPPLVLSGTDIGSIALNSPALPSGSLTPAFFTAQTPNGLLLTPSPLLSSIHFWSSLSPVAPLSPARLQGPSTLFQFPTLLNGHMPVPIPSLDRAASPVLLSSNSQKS
To be noted: protein: recombinant; tags: N-terminal GST; dsDNA, one strand shown. An outline of the steps: as §1

Another assay addresses T7, FEV (Homo sapiens, UniProt Q99581 1-238).
T7 sequence: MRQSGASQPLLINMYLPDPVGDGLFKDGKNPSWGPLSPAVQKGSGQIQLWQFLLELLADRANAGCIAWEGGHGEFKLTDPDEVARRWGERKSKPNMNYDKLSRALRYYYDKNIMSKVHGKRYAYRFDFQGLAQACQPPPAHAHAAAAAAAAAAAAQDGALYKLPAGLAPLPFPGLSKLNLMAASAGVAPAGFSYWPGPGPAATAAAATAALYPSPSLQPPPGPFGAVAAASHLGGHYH
To be noted: protein: recombinant; tags: N-terminal GST; dsDNA, one strand shown. The essentials:
as §1

In the next assay the target is ETV5 (Homo sapiens, UniProt P41161 1-510). As to conditions: protein: recombinant; tags: N-terminal GST; dsDNA, one strand shown. An outline of the steps:
as §1

Another assay has as its target HSF1 (Homo sapiens, UniProt Q00613 1-529). To be noted: protein: recombinant; tags: N-terminal GST; chain copies: 3; dsDNA, one strand shown. An outline of the steps:
as §1

A further assay concerns the target T8, SPIC (Homo sapiens, UniProt Q8N5J4 1-248).
T8 sequence: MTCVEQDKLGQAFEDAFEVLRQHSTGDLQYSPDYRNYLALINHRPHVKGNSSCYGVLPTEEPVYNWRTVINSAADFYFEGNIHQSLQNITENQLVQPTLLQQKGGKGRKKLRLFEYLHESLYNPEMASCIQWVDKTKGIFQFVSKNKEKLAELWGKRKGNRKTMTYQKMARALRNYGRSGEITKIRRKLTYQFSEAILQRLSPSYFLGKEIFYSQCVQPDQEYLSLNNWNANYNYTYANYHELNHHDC
To be noted: protein: recombinant; tags: N-terminal GST; dsDNA, one strand shown. The essentials:
as §1

A further assay has as its target ELF4 (Homo sapiens, UniProt Q99607 1-663). To be noted: protein: recombinant; tags: N-terminal GST; dsDNA, one strand shown. An outline of the steps:
as §1

A further assay addresses T9, ELK4 (Homo sapiens, UniProt P28324-2 1-405).
T9 sequence: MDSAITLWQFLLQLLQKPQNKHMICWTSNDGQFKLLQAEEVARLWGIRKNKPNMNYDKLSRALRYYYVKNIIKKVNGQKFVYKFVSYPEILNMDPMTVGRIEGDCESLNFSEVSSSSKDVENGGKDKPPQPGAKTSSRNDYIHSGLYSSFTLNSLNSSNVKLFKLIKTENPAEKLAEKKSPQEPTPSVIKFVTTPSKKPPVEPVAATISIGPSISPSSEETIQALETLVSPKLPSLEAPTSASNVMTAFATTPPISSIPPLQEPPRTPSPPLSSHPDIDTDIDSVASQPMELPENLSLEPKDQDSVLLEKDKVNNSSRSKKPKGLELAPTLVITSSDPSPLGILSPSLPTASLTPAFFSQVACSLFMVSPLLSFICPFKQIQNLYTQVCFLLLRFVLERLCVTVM
As to conditions: protein: recombinant; tags: N-terminal GST; dsDNA, one strand shown. An outline of the steps: as §1

Another assay addresses T10, ETV2 (Homo sapiens, UniProt O00321 1-342).
T10 sequence: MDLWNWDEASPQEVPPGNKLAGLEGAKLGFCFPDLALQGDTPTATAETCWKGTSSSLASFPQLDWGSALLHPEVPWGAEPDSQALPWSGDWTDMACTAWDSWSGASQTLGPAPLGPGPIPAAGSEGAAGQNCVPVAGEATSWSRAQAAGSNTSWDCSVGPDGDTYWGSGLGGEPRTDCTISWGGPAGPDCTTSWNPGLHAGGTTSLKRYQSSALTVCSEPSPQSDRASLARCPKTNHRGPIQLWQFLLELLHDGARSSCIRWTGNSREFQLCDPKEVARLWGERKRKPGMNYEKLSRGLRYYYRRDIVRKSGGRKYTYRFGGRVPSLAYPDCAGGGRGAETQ
As to conditions: protein: recombinant; tags: N-terminal GST; dsDNA, one strand shown. The essentials: as §1

Another assay has as its target T11, ELF3 (Homo sapiens, UniProt P78545 1-371).
T11 sequence: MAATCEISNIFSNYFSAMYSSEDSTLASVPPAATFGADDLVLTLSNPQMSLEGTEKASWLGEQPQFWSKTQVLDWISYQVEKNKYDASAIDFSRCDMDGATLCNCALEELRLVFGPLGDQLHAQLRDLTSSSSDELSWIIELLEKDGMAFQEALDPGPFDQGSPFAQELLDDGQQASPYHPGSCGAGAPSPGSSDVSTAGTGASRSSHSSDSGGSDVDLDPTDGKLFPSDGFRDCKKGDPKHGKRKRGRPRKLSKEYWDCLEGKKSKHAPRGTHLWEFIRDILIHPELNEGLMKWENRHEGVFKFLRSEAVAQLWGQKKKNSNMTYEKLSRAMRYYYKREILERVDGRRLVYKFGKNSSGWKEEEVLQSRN
As to conditions: protein: recombinant; tags: N-terminal GST; dsDNA, one strand shown. The essentials: as §1

Another assay deals with ETV1 (Homo sapiens, UniProt P50549 1-477). To be noted: protein: recombinant; tags: N-terminal GST; dsDNA, one strand shown. An outline of the steps:
as §1

ETV5, sequence (P41161 whole entry): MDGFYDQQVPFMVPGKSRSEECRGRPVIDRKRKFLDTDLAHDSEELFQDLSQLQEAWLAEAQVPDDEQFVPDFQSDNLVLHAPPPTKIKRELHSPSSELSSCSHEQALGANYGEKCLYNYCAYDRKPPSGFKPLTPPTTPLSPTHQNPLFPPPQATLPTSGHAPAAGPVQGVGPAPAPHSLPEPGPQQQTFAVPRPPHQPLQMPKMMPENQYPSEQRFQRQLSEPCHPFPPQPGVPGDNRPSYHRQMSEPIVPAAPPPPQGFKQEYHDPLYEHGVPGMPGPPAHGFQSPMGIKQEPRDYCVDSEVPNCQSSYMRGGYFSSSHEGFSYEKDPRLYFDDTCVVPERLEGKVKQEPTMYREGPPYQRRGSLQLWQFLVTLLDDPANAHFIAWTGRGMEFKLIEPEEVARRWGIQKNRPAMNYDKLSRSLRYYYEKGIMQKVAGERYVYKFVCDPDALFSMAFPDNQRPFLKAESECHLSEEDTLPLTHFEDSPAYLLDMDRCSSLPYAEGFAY
ETV1, sequence (P50549 whole entry): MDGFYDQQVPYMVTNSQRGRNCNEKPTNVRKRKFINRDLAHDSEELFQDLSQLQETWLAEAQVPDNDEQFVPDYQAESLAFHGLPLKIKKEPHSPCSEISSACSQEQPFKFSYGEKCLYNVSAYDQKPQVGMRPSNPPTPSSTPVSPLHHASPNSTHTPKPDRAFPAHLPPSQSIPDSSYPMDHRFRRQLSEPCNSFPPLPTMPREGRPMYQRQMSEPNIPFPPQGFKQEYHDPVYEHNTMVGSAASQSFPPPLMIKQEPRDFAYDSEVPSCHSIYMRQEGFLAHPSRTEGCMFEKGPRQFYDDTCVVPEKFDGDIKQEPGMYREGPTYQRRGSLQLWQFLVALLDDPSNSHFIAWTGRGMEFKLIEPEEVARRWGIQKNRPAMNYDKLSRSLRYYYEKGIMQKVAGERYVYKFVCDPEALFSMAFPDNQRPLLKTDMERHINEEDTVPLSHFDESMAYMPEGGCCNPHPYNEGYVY
ELF4, sequence (Q99607 whole entry): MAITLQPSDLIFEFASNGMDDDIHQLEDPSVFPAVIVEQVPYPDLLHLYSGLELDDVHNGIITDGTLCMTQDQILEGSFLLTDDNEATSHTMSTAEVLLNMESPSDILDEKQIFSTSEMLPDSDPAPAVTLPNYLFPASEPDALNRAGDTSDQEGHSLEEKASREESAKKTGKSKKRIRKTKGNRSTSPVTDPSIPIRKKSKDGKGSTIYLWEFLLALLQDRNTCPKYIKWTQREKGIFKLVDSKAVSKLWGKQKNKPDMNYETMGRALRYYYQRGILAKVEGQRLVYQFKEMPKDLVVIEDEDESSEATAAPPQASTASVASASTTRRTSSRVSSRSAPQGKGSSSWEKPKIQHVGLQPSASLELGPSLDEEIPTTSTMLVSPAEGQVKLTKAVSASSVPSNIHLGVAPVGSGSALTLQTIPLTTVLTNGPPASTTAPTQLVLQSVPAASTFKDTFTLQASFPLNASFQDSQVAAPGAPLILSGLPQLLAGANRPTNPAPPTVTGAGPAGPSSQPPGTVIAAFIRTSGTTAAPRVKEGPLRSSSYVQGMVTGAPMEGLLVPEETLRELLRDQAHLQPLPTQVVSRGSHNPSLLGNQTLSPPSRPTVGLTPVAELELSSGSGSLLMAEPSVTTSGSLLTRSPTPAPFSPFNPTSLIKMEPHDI
ELF1, sequence (P32519 whole entry): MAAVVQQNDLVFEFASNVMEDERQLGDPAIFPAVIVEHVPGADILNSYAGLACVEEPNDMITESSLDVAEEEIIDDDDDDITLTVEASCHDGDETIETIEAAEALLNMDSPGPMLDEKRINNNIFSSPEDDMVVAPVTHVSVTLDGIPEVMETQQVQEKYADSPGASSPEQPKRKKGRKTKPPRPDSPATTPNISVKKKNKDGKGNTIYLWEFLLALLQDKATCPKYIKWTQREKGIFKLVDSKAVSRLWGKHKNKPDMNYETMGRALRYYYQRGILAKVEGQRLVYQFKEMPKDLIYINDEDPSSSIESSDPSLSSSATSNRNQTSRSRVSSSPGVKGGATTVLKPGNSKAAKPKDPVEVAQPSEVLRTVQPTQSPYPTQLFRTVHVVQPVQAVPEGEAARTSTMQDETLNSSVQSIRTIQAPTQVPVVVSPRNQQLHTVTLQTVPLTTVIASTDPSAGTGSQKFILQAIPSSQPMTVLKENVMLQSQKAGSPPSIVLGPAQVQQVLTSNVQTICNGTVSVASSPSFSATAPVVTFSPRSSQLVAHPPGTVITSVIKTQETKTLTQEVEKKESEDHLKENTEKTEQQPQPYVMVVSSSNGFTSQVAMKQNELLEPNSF
SPIB, sequence (Q01892 whole entry): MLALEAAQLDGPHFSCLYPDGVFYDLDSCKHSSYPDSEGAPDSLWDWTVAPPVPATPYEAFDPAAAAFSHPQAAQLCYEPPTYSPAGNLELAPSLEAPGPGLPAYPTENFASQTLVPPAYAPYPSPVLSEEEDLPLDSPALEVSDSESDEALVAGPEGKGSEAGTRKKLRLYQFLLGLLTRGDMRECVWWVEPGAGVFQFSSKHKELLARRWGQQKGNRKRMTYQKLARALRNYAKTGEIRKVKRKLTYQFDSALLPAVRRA
HSF1, sequence (Q00613 whole entry): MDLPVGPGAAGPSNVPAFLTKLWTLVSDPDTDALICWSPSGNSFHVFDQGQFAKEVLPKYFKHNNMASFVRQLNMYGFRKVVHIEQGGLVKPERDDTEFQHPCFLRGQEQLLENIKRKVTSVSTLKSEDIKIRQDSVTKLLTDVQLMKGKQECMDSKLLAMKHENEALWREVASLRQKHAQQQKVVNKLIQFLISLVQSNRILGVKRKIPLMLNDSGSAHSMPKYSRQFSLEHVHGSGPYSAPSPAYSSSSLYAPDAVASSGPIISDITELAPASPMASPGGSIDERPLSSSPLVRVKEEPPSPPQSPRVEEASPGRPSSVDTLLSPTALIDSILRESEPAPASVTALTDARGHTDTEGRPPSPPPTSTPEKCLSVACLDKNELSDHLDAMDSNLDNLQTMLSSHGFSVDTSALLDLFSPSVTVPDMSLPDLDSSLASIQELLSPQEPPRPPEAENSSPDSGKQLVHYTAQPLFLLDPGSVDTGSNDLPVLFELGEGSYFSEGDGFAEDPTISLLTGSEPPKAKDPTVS

For the sequence CACTCC, the binding signal with FLI1 is 1.27 fold enrichment (6-mer frequency, TF over GST control); with ELK1, 1.41 fold enrichment (6-mer frequency, TF over GST control); with GABPA it was 1.32 fold enrichment (6-mer frequency, TF over GST control); with ERG, 1.29 fold enrichment (6-mer frequency, TF over GST control); in the assay with ELF1, 1.34 fold enrichment (6-mer frequency, TF over GST control); in the assay with EHF, 1.17 fold enrichment (6-mer frequency, TF over GST control). Besides, the binding signal in the assay with SPI1 was 1.23 fold enrichment (6-mer frequency, TF over GST control); in the assay with SPIB, 1.33 fold enrichment (6-mer frequency, TF over GST control); with ELK3, 1.27 fold enrichment (6-mer frequency, TF over GST control); with FEV, 1.28 fold enrichment (6-mer frequency, TF over GST control); with ETV5, 1.27 fold enrichment (6-mer frequency, TF over GST control); with HSF1 it was 1.05 fold enrichment (6-mer frequency, TF over GST control). In addition, the binding signal with SPIC was 1.28 fold enrichment (6-mer frequency, TF over GST control); with ELF4 it was 1.34 fold enrichment (6-mer frequency, TF over GST control); with ELK4 it was 1.35 fold enrichment (6-mer frequency, TF over GST control); with ETV2, 1.17 fold enrichment (6-mer frequency, TF over GST control); with ELF3 it was 1.23 fold enrichment (6-mer frequency, TF over GST control); with ETV1, 1.27 fold enrichment (6-mer frequency, TF over GST control).
